Sampled rows, rich in hits. Any-hit rate of the full collection: about 2%.
Granule exo inh – blocks lytic granule exocytosis; TALL-104 LAMP-1 surface exposure, flow cytometry; cells stimulated with thapsigargin and PMA; inhibition, % at 10 µM; actives 0.66% (n = 360,000);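 active = inhibition above about 55%, limit read from the data; inconclusive = no clear call, values can overlap the other calls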
PG9 binder – PG9 antibody binding by small molecule; actives 0.43% (n = 360,000); TR-FRET gp120-PG9 antibody binding; inhibition, % at 6.7 µM; in the data active = inhibition above about 8.5%
ABCB6 inh MLPCN – inhibitors of human ABC transporter ABCB6; actives 0.19% (n = 360,000); fluorescence ratio to DMSO, % at 10 µM; AID 602162; K562-ABCB6 porphyrin accumulation, flow cytometry, 1 h; active compounds read low; Q9NP58;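 active = fluorescence ratio to DMSO below 75%, the collection mean minus 3 SD; inconclusive = too few cells collected in the well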;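 note: signal is porphyrin accumulated inside mitochondria; lower ratio means ABCB6 inhibition with less porphyrin fluorescence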
Target sequence (Q9NP58 whole entry, looked up): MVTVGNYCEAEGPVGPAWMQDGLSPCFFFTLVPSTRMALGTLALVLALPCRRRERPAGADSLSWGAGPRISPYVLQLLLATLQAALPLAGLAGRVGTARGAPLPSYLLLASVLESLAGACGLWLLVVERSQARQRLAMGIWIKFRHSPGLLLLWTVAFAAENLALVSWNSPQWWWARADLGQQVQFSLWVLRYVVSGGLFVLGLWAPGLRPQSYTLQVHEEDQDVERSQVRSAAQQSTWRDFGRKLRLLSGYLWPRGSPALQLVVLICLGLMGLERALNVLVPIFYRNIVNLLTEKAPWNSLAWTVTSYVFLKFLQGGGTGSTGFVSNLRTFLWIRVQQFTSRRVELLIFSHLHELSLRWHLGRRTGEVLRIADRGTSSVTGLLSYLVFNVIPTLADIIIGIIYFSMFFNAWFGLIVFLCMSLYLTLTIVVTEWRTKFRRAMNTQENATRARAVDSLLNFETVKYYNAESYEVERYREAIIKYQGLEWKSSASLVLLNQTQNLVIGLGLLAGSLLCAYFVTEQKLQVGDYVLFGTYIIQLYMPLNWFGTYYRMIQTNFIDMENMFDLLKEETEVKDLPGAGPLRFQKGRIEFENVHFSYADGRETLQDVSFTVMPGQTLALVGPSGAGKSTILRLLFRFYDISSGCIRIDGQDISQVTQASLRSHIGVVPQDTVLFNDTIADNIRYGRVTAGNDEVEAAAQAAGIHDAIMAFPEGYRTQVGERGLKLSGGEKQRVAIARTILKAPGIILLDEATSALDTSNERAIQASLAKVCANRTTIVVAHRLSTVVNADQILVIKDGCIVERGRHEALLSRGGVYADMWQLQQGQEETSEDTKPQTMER
NR1D1 modulator – Rev-erb alpha (human) modulation; activity, % at 10 µM; AID 1259318; actives 0.79% (n = 370,000); Rev-erbα–FITC-DNA binding, fluorescence polarization, 90 min; P20393;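 active = activity above about 14%, limit read from the data; passing the limit was not always enough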
VLA-4 inh – inhibition in a human VLA-4 binding assay. P13612. VLA-4 expressing cells, ligand binding flow cytometry. inhibition, % (about 7 µM as worked out from the volumes in the protocol). actives 0.2% (n = 330,000). AID 2557; in the data active = inhibition above about 50%
NR1D1 mod conf – Rev-erb alpha (human) modulation, hit confirmation. activation, % at 25 µM. actives 61% (n = 3,000). AID 1259319. Rev-erb alpha FITC-DNA binding, fluorescence polarization, 90 min. shares compounds with NR1D1 modulator;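 active = activation at or above a set limit, or at least 3 SD above the negative control mean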
RORg counter – counter-screen for Rev-erb alpha modulators: RORgamma DNA binding; purified RORgamma protein-FITC-DNA binding, fluorescence polarization; actives 8% (n = 910); AID 1259320; shares compounds with NR1D1 modulator; IC50, µM;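 active = Compounds whose fitted half-maximal concentration for disrupting protein-DNA binding is below 10 micromolar; the record names Rev-erb in its text, so the target is in doubt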
A number is an active result; 0 = inactive; ? = inconclusive; - = no result shown.

SMILES | Granule exo inh | PG9 binder | ABCB6 inh MLPCN | NR1D1 modulator | VLA-4 inh | NR1D1 mod conf | others
CCOC(=O)c1sc2nc(NC(=O)COc3ccccc3)sc2c1C | 0 | 0 | 0 | 22.7 | 0 | 14.0
COc1nc(-c2ccccc2)ccc1-c1noc(-c2ccccc2)n1 | 0 | 0 | 0 | 0 | 0 | -
Cc1nc(SCC(=O)NC2CCCC2)c2oc3ccccc3c2n1 | 0 | 0 | 0 | 35.2 | - | 652.5 | RORg counter=0
O=C(Nc1ccccc1N1CCOCC1)C1(c2ccc(Cl)cc2)CCC1 | 0 | 0 | 0 | 19.7 | 0 | 0
N#C/C(=C/c1ccc(N2CCCCC2)o1)C(=O)Nc1ccc2ccccc2c1 | 62.7 | 0 | 0 | 67.2 | - | 24.9
O=[N+]([O-])c1ccc(N2CCCCC2)s1 | ? | 0 | 0 | 22.8 | 0 | 18.0
CCN(CC)c1ccc(/C=C2\SC(N)=NC2=O)cc1 | 0 | 0 | 0 | 0 | 0 | -
O=C1N/C(=C\c2ccc(N3CCOCC3)c(F)c2)C(=O)N1Cc1ccccc1 | 0 | 0 | 0 | 28 | 0 | 0
O=C(CCn1c(=S)[nH]c2cc3c(cc2c1=O)OCO3)NCCc1ccccc1Cl | 0 | 0 | 0 | 23 | - | 13
COc1ccc(-c2cc(C(=O)OCC(=O)Nc3cc(C)on3)c3ccccc3n2)cc1OC | 0 | 0 | 0 | 20.6 | 0 | 0
FC(F)(F)c1ccnc(NCc2ccc(Cl)cc2)n1 | 0 | 0 | 0 | 0 | 0 | -
COc1ccc(OC)c(NC(=O)c2cc(S(=O)(=O)NCc3ccco3)ccc2F)c1 | 0 | 0 | 0 | 0 | 0 | -
C/C(=N\N(Cc1ccccc1)c1ccccc1)c1ccncc1 | 0 | 0 | 0 | 43 | 0 | 40 | RORg counter=0
CCCc1nc2sc3c(=O)n(N)cnc3c2c2c1CCCC2 | 0 | 0 | 0 | 37.2 | 0 | 0
CC(=O)Nc1sc(C)c(C)c1C(=O)OCC(=O)Nc1ccccc1 | 0 | 0 | 0 | 0 | 0 | -
Cc1cnn(-c2ccc3nnc(-c4ccc(Cl)cc4)n3n2)c1 | 0 | 0 | 0 | 22 | 0 | 27
O[C@H]1C[C@H](c2ccccc2)N(Cc2cccs2)C[C@@H]1n1cc(C2CC2)nn1 | 0 | 0 | 0 | 17.8 | - | 0
COc1ccccc1C(=O)N1CCC2CCN(C(=O)c3ccccc3)C2C1 (configuration not stated) | - | 0 | - | 0 | - | -
Cc1[nH]c(-c2ccc(F)cc2)cc1C(=O)N1CCN(c2ccc(Cl)cc2)CC1 | 0 | 0 | 0 | 0 | 0 | -
Cc1nc(SCC(=O)Nc2ccc(C)c(F)c2)c2oc3ccccc3c2n1 | 0 | 0 | 0 | 778.9 | 0 | 682.2
CCc1ccc(-c2cc(C(F)(F)F)n3nc(C(=O)Nc4cnn(Cc5ccccc5C)c4)cc3n2)s1 | 0 | 0 | 0 | 37 | 0 | 0
CCCN(CCC)S(=O)(=O)c1ccc(C(=O)OCCN2C(=O)c3cccc4c(N5CCOCC5)ccc(c34)C2=O)cc1 | 0 | - | 0 | - | 0 | -
O=C(Nc1ccc(O)c(-c2nc3ccccc3s2)c1)c1cc(=O)c2ccccc2o1 | 0 | 0 | 0 | 0 | 0 | -
CC(C)(C)n1nnnc1C(c1cccnc1)N1CCN(c2cccc(C(F)(F)F)c2)CC1 (configuration not stated) | 0 | 0 | 0 | 0 | 0 | -
COc1ccc2c(Cl)c(C(=O)NN)sc2c1 | 0 | 0 | 0 | 0 | 0 | -
SMILES | Granule exo inh | PG9 binder | ABCB6 inh MLPCN | NR1D1 modulator | VLA-4 inh | NR1D1 mod conf | others
COc1ccc(C(=O)/C(C#N)=N/Nc2ccc([N+](=O)[O-])cc2)cc1 | 0 | 0 | 0 | 44 | 0 | 36 | RORg counter=0
COc1ccc(-n2c(SCC(=O)Nc3cccc4ccccc34)nnc2-c2ccco2)cc1 | - | - | - | 0 | - | -
C/C=C\C1=C(C(=O)O)N2C(=O)C(NC(=O)C(N)c3ccc(O)cc3)C2SC1 (configuration not stated) | - | - | - | 0 | - | -
CC(C)Cn1c(=O)c(C(=O)Nc2ccccc2S(N)(=O)=O)c(O)c2ccccc21 | 0 | 0 | 0 | 55.6 | 0 | 28.7
O=c1c2ccccc2n2c(-c3ccc(F)cc3)nnc2n1Cc1ccccc1 | 0 | 0 | 0 | 24.3 | 0 | 35.0 | RORg counter=0
COc1cc(/C=C/c2nc3ccccc3c(=O)[nH]2)ccc1OC(F)F | 0 | 0 | 0 | 0 | 0 | -
O=C(NCc1ccc(F)cc1)c1c(O)c2cccc3c2n(c1=O)CCC3 | 0 | 0 | 0 | 37 | 0 | 0
CN(C)c1ccc(C(C(=O)NCC2CCCO2)N(Cc2ccco2)C(=O)c2snc(C(N)=O)c2N)cc1 (configuration not stated) | 0 | 0 | 0 | 0 | 0 | -
CCOC(=O)Cc1csc(NC(=O)c2ccc(S(=O)(=O)N(CCOC)CCOC)cc2)n1 | 0 | 0 | 0 | 0 | 0 | -
COc1ccc2oc(C(=O)OCC(=O)/C(C#N)=C(\C)N)c(C)c2c1 | 0 | 0 | 0 | 20 | 0 | 0
COc1ccc(Cn2ccc3ccc(-c4ccc5ccn(C(=O)c6ccc(C)cc6)c5c4)cc32)cc1 | - | - | - | 37.3 | - | 45.0 | RORg counter=0
FC(F)(F)Oc1ccc(Cn2ccc3ccc(-c4ccc5ccn(Cc6ccc(OC(F)(F)F)cc6)c5c4)cc32)cc1 | - | - | - | 0 | - | -
COc1ccc(-n2c(SCC(=O)C(C)(C)C)nc3ccsc3c2=O)cc1 | 0 | 0 | 0 | 21 | 0 | 20
COc1ccc(-c2nnn3c2C2c4cc(-c5cccc(F)c5)ccc4CCN2C(=O)C3)cc1 (configuration not stated) | - | 0 | - | 0 | - | -
COc1cccc(/C=C2/Sc3ccc(C(=O)NC4CC4)cc3NC2=O)c1 | - | 0 | - | 0 | - | -
COC(=O)[C@H](C(C)C)N(CCc1cn(Cc2ccc(C)cc2)nn1)S(=O)(=O)c1ccc(F)cc1Br | - | - | - | 0 | - | -
C[C@@H]1CCN(C2CC2)S(=O)(=O)c2ccc(N3CC[C@H](N(C)C)C3)cc2O1 | - | - | - | 0 | - | -
COc1ccccc1NC(=S)NC1CCCCC1 | 0 | 0 | 0 | 0 | 0 | -
COc1ccc(-c2nnc3ccc(SCC(=O)Nc4nc5ccccc5s4)nn23)cc1OC | 0 | 0 | 0 | 45.6 | 0 | 0
CCOC(=O)C1=C(C(=O)OCC)C2N(Cc3ccc(C#N)cc3)c3ccccc3[C@@]23C[C@@H](C(=O)OC)N(S(=O)(=O)c2ccc(C)cc2)C3=N1 (some centres not stated) | - | 0 | - | 0 | - | -
Clc1ccccc1NN(Cc1ccncc1)c1ccccc1Cl | 0 | 0 | 0 | 17.8 | - | 0
CCCC[C@@H]1C(=O)N2N=Cc3ccccc3[C@H]2N2N=Cc3ccccc3[C@@H]12 | - | - | - | 0 | - | -
COc1ccc(CNC(=O)[C@@H](Cc2ccccc2)NC(=O)[C@H]2O[C@@H](n3ccc(=O)[nH]c3=O)[C@H](O)[C@@H]2O)cc1 | - | 0 | - | 0 | - | -
CC(=O)c1sc(NC(=O)c2cccc(N3C(=O)CCC3=O)c2)nc1-c1ccccc1 | 0 | 0 | 0 | 42.6 | 0 | 28.0
CCOC(=O)c1cc(-c2ccccc2)sc1NC(=O)C(C)OC(=O)c1cccnc1Cl (configuration not stated) | 0 | 0 | 0 | 20 | 0 | 0
Cc1ccc2c(C(=O)CSc3ccccc3)c(C)[nH]c2c1 | 0 | 0 | 0 | 30.3 | 0 | 28.2
N#CCNC(=O)c1nn2c(C(F)(F)F)cc(-c3ccccc3)nc2c1Br | 0 | 0 | 0 | 56.7 | 0 | 31.2 | RORg counter=0
O=S(=O)(c1ccccc1)c1cnn2c(C(F)(F)F)cc(-c3ccc(F)cc3)nc12 | 0 | 0 | 0 | 24 | 0 | 0

Screening data deposited in PubChem BioAssay by several laboratories.
